Data reported in PubChem BioAssay AID1244 (Sanford-Burnham Center for Chemical Genomics, 2008).
Calls of active or inactive are those of the source. How the calls were made is not given here.

Assay: Bcl-B/Bim-BH3 peptide binding displacement, dose response, counter-screen for TR3-derived Bcl-B inhibitor project, biochemical, fluorescence polarization (AID 1244)
Settings: Bcl-B/FITC-Bim-BH3 peptide binding

Structure (SMILES)	EC50
Cc1ccc(C)n1-c1ccc(Br)cc1C(=O)O	0.48 µM (active)
Cc1cc(C)nc(/N=C(/N)Nc2cccc(N)c2)n1	> 25 µM (inactive)
